Among all 69,000 compounds or so, about 8,600 (12%) showed an effect of 50% or more. The full list was thinned out, with strong results kept by preference.
These compounds were tested on Plasmodium berghei (assay: Screen against P. berghei liver stage (PbLuc), transformed with Luciferase, at 10uM). Details: tested at 10 uM.
Format: functional, HepG2

Row | SMILES | INHIBITION [%]
1 | COc1cccc(C(C(=O)O)N2CCCN(c3ccnc(C)c3)CC2)c1 (configuration not stated) | 27.6
2 | Cc1cccn2cc(CN3CCC(N4CCN(C)C4=O)CC3)nc12 | -1.85
3 | COC(=O)C(C)(C)NC(=O)C1CC(=O)N(C2CC2)C1 (configuration not stated) | 84.1
4 | Cc1ccccc1SC1CCN(C(=O)C2CNCC(=O)N2)CC1 (configuration not stated) | 1.37
5 | Cc1cnn(CC2CCCCN2C(=O)c2cc(Cl)c[nH]2)c1 (configuration not stated) | 40.3
6 | Cc1noc(CN2CCCC2c2noc(C3CC3)n2)n1 (configuration not stated) | 38.5
7 | CCC1CN(C(=O)c2cccc(OCc3cscn3)c2)CCO1 (configuration not stated) | 32.025
8 | COC(=O)CN(C(=O)c1cccc(F)c1Cl)c1cccc(C)n1 | 29.8
9 | CC(=O)N1[C@H](Cn2cncn2)C[C@@H]2CN(Cc3ccncc3)CC[C@@H]21 | 55.9
10 | Cc1cc(NC(=O)CN2CCCC2c2noc(C3CC3)n2)no1 (configuration not stated) | 21.6
11 | CCCN(Cc1ccccn1)Cc1ccccc1OC | 45.2
12 | Cc1nc2c(c(C)c1CC(=O)Nc1ccnn1C(C)C)c(=O)[nH]n2C | -1.33
13 | CCc1nnc2n1CCN(Cc1ncc(-c3ccccc3)o1)C2 | 9.665
14 | CCc1ccccc1OCCN1C[C@@H](NS(C)(=O)=O)[C@H](C(C)C)C1 | 57.3
15 | CC(=O)N1CCCC(C(=O)NCCc2ccc(F)c(Br)c2)C1 (configuration not stated) | 9.72
16 | Cc1nn(C)c(Cl)c1C1CCCN1C(=O)c1ccc(C(N)=O)cn1 (configuration not stated) | 84.3
17 | CCC(=O)N1CCC2(CC1)c1nc[nH]c1CCN2S(C)(=O)=O | 1.81
18 | Cc1csc2ncnc(N3CCCC(Cn4cc(C(C)(C)O)nn4)C3)c12 (configuration not stated) | 48.5
19 | O=C1CCCN1Cc1ncn2c1CN(C(=O)NC1CCCCC1)CCC2 | -19.5

Row | SMILES | INHIBITION [%]
20 | Cc1cc(-c2cnn(CCNC(=O)C3CCCO3)c2C2CC2)on1 (configuration not stated) | 40.4
21 | Cc1nc(N(C)CCCc2nccn2C)c2nc(C)oc2n1 | -26.7
22 | CCOC(=O)Cn1c(=O)[nH]c2cn(-c3ccccc3)c(=O)n21 | 7.3
23 | Cc1ccc(CN2CCC[C@]3(C(=O)O)CN(c4ncccn4)C[C@@H]3C2)o1 | 15.9
24 | Cc1noc(C)c1C(=O)N1CCCN(Cc2nccn2C(C)C)CC1 | 4.1
25 | Cc1nc(C)c(C(=O)N2CCc3nnc(C4CCCN4C)n3CC2)s1 (configuration not stated) | -14.6
26 | Cc1[nH]c2ccccc2c1-c1ccnc(N[C@@H](CO)C(C)C)n1 | 36.7
27 | O=C(c1cnccn1)N1CCN(Cc2csc(-c3ccccc3)n2)CC1 | 59.4
28 | Cc1ccc(CN(CCN(C)C)Cc2c(C)nc3sccn23)o1 | 27.675
29 | Cc1ccc(C(=O)NCC(C)CN2CCCC2=O)c(=O)[nH]1 (configuration not stated) | 37.1
30 | Cc1nccn1-c1ccc(CNC(=O)c2ccc(O)nc2)cn1 | 38.3
31 | CC1CCCN(CCNC(=O)c2ccn(-c3ccccc3)n2)C1 (configuration not stated) | 29.4
32 | CN1CCN(Cc2cccnc2)C2(CCN(c3ncc(F)cn3)C2)C1=O (configuration not stated) | -8.19
33 | CCCNc1ncc(CN2C[C@@H]3CC[C@H]2CN(C2CCOCC2)C3)cn1 | 1.98
34 | Cc1cccc(CNC2CCCc3c2cnn3C)c1 (configuration not stated) | 25.1
35 | CCOCC(=O)N1CCc2nc(C)nc(NC(C)C)c2CC1 | 32.1
36 | COc1ccc(CNCc2nnc3n2CC(C(F)(F)F)CC3)cc1 (configuration not stated) | 27.5
37 | Cc1ccc(N2CCCC(N(C)Cc3nc(C)c(C)o3)C2)nn1 (configuration not stated) | 40.9
38 | Cc1cccc(NC(=O)[C@@H]2CCCN2Cc2ccccc2C#N)n1 | 0.342

Row | SMILES | INHIBITION [%]
39 | CCS(=O)(=O)N1C[C@@H](c2cc(O)nc(C)n2)[C@H](c2ccccc2F)C1 | 3.69
40 | CC(=O)N1CCc2c(nc(N(C)C)nc2N(C)CCO)C1 | 31.6
41 | COc1cccc(N2CC3(CCN(c4cc(OC)ncn4)C3)CC2=O)c1 (configuration not stated) | 34.6
42 | Cc1ccc(N2CCCC(NCc3ccc(-n4ccnc4)cc3)C2)nn1 (configuration not stated) | 11.5
43 | Cn1nc(C2CCCN(Cc3ccc(F)c(F)c3)C2)c2nccnc21 (configuration not stated) | 54.4
44 | Cc1cc(OCC(=O)N2CCCC(c3nccs3)C2)no1 (configuration not stated) | -19.6
45 | Cn1nnc2c1C(COCC1CC1)CN(Cc1ccoc1)C2 (configuration not stated) | 42.3
46 | N#Cc1ccc(N2CCC3(CCC(=O)N3CCN3CCCC3)CC2)nc1 | 68.4
47 | Cc1csc(N2CCN(C(=O)C(C)n3cncn3)CC2)n1 (configuration not stated) | 60.5
48 | CCOCC(=O)N1CCC(Cc2nnc(SC)n2C)CC1 | 48
49 | CCC(CO)N(Cc1ccsc1)Cc1ccccc1C#N (configuration not stated) | 37.6
50 | CC(C)N1CCC2(CC1)CC(CC(N)=O)c1ccc(F)cc12 (configuration not stated) | 58.7
51 | Cc1nc(N2CCN(S(C)(=O)=O)CC2)cc(-n2cnc(C)c2C)n1 | 23.9
52 | CC(C)NC(=O)NC[C@H]1OC[C@@H](NCc2ccccc2F)[C@@H]1O | 58.5
53 | CN(Cc1nnc2n1CCC2)S(=O)(=O)c1ccc(Br)cc1Cl | 52.6
54 | CC1CCCN(C(=O)c2csc(S(N)(=O)=O)c2)CC1 (configuration not stated) | 11.5
55 | COc1cccc(CNC(=O)c2nc3c(o2)CN(S(C)(=O)=O)C3)c1 | 52.6
56 | COc1ccc(C(=O)NCc2ccc(C(=O)O)o2)cc1 | 10.6
57 | CN(C)CCN1CCC2(CCN(C(=O)c3ccc(F)cc3)CC2)C1=O | 56.6

— ChEMBL document CHEMBL4513216, “Probing the Open Global Health Chemical Diversity Library for Multistage-Active Starting Points for Next-Generation Antimalarials” (ACS Infect Dis, 2020)
